# Calls of active or inactive are those of the source. How the source made its calls: active means hit-call score of the fitted dose curve at least 0.9, where 1 is the maximum; inactive means score below 0.9.
# Assay: CEETOX_H295R_DOC: CeeTox H295R High-throughput Steroidogenesis Assay for DOC (AID 2283439)
# Settings: actives raise or lower the signal
# How it was run: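 H295R adrenal cells prestimulated 48 h with 10 uM forskolin, then exposed 48 h to test chemical (0.1% DMSO final). Medium 11-deoxycorticosterone extracted with MTBE, quantified by HPLC-MS/MS; bidirectional fit versus DMSO baseline; MTT viability in same wells.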
Compound,outcome,AC50
CCCSP(=O)(OCC)SCCC,inactive,–
CNC(=O)ON=C(C)SC,inactive,–
CNc1cnn(-c2cccc(C(F)(F)F)c2)c(=O)c1Cl,inactive,–
CCNc1nc(Cl)nc(NC(C)(C)C#N)n1,inactive,–
CCCCN(CC)c1c([N+](=O)[O-])cc(C(F)(F)F)cc1[N+](=O)[O-],inactive,–
CCOP(=S)(OCC)Oc1ccc([N+](=O)[O-])cc1,–,0.775 µM (active)
CCOP(=O)(NC(C)C)Oc1ccc(SC)c(C)c1 (stereo unspecified),–,17.4 µM (active)
COc1ccc(C(=CC(=O)N2CCOCC2)c2ccc(Cl)cc2)cc1OC,inactive,–
CCOC(=O)COc1cc(-c2nn(C)c(OC(F)F)c2Cl)c(F)cc1Cl,inactive,–
COP(=O)(NC(C)=O)SC (stereo unspecified),inactive,–

# Assay: CEETOX_H295R_PROG: CeeTox H295R High-throughput Steroidogenesis Assay for Progesterone (PROG) (AID 2283442);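 on AC50: human H295R adrenal cells primed with 10 µM forskolin before dosing; progesterone secreted into medium by H295R cells measured by HPLC-MS/MS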
# Settings: actives raise or lower the signal
# How it was run: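 Adrenal H295R line, forskolin-stimulated (10 uM, 48 h) before dosing. 48 h exposure, 0.1% DMSO vehicle. Secreted progesterone by reverse-phase HPLC with ESI+ MS/MS quantification; DMSO-normalised bidirectional curve fit.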
Compound,outcome,AC50
C#CCC1=C(C)C(OC(=O)C2C(C=C(C)C)C2(C)C)CC1=O (stereo unspecified),inactive,–
CCCSP(=O)(OCC)SCCC,inactive,–
C[Si](Cn1cncn1)(c1ccc(F)cc1)c1ccc(F)cc1,inactive,–
CNC(=O)ON=C(C)SC,inactive,–
CNc1cnn(-c2cccc(C(F)(F)F)c2)c(=O)c1Cl,inactive,–
CCCSP(=O)(OCC)Oc1ccc(Br)cc1Cl (stereo unspecified),inactive,–
CSc1nc(NC(C)C)nc(NC(C)C)n1,inactive,–
CNC(=O)ON=C(SC)C(=O)N(C)C,inactive,–
CCNc1nc(Cl)nc(NC(C)(C)C#N)n1,inactive,–
CC(COc1ccc(Oc2ccccc2)cc1)Oc1ccccn1 (stereo unspecified),inactive,–
COc1cccc(C(=O)NN(C(=O)c2cc(C)cc(C)c2)C(C)(C)C)c1C,inactive,–
CCc1cccc(C)c1N(C(=O)CCl)C(C)COC (stereo unspecified),inactive,–
CN(C)C(=O)Nc1cccc(C(F)(F)F)c1,inactive,–
CCCCN(CC)c1c([N+](=O)[O-])cc(C(F)(F)F)cc1[N+](=O)[O-],inactive,–
CCOP(=S)(OCC)Oc1ccc([N+](=O)[O-])cc1,–,0.444 µM (active)
CCOP(=O)(NC(C)C)Oc1ccc(SC)c(C)c1 (stereo unspecified),–,32.2 µM (active)
COc1ccc(C(=CC(=O)N2CCOCC2)c2ccc(Cl)cc2)cc1OC,inactive,–
CC1(C(=O)Nc2ccc(O)c(Cl)c2Cl)CCCCC1,–,7.63 µM (active)
CN(C)NC(=O)CCC(=O)O,inactive,–
CCOC(=O)COc1cc(-c2nn(C)c(OC(F)F)c2Cl)c(F)cc1Cl,inactive,–
COP(=O)(NC(C)=O)SC (stereo unspecified),inactive,–
